The panel holds about 83,000 compounds, 20% with a hit somewhere; the sample as a whole holds those more often.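 Growth was measured after 48 h exposure to one concentration of compound in 96-well plates. Values under 10 count as active.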 A number with no mark means an inactive call. Calls of active or inactive are those of the source.
How the values were obtained:
Assay in all cases: NCI-60 one-dose screen, 48 h (100 = growth as untreated, 0 = no growth, -100 = all killed)
Settings in all cases: 10 µM unless noted
HCT-15 colon = test system: HCT-15 colon
HT29 colon = test system: HT29 colon
SNB-75 CNS = test system: SNB-75 CNS
SNB-19 CNS = test system: SNB-19 CNS
U251 CNS = test system: U251 CNS
PC-3 prostate = test system: PC-3 prostate
SK-MEL-5 melanoma = test system: SK-MEL-5 melanoma
UACC-62 melanoma = test system: UACC-62 melanoma
LOX IMVI melanoma = test system: LOX IMVI melanoma
SK-MEL-28 melanoma = test system: SK-MEL-28 melanoma
SK-MEL-2 melanoma = test system: SK-MEL-2 melanoma
EKVX NSCLC = test system: EKVX NSCLC
SN12C renal = test system: SN12C renal
UO-31 renal = test system: UO-31 renal
TK-10 renal = test system: TK-10 renal
ACHN renal = test system: ACHN renal
CAKI-1 renal = test system: CAKI-1 renal
A498 renal = test system: A498 renal
CCRF-CEM leukemia = test system: CCRF-CEM leukemia
MOLT-4 leukemia = test system: MOLT-4 leukemia

Structure (SMILES)	growth (HCT-15 colon)	growth (HT29 colon)	growth (SNB-75 CNS)	growth (SNB-19 CNS)	growth (U251 CNS)	growth (PC-3 prostate)	growth (SK-MEL-5 melanoma)	growth (UACC-62 melanoma)	growth (LOX IMVI melanoma)	growth (SK-MEL-28 melanoma)	growth (SK-MEL-2 melanoma)	growth (EKVX NSCLC)	growth (SN12C renal)	growth (UO-31 renal)	growth (TK-10 renal)	growth (ACHN renal)	growth (CAKI-1 renal)	growth (A498 renal)	growth (CCRF-CEM leukemia)	growth (MOLT-4 leukemia)
CCn1cc(C(=O)N/N=C/c2ccccc2)c(=O)c2cc(F)c(N3CCNC(C)C3)c(F)c21 (stereo not given)	-86.5% (active)	-92% (active)	92.8%	18.9%	-92.3% (active)	48.9%	11.9%	-27.9% (active)	-87.3% (active)	-78.8% (active)	93.4%	34.3%	61.7%	47.5%	82.7%	56.8%	45.8%	99.6%	-52.1% (active)	-24.5% (active)
Cc1cc(C)c2c(c1)N(C)c1ncnc(-n3c(C)nc4cc(C)ccc43)c1CC2C (stereo not given)	32.6%	34.3%	29.4%	50.4%	34.5%	24.7%	13.6%	31.6%	43.1%	59%	46.7%	45.2%	62.3%	39%	53.3%	39.4%	37.3%	0.985% (active)	21.6%	27.8%
O=C(NCCNC(c1ccccc1)C(NCCNC(=O)c1ccccc1)c1ccccc1)c1ccccc1 (stereo not given)	18.8%	36.7%	117%	88%	74.7%	70.4%	95.7%	85.2%	75.6%	103%	45.9%	123%	97.7%	80.3%	97.5%	7.15% (active)	61.6%	112%	97.1%	72.2%
S=c1ccnc[nH]1	103%	110%	120%	102%	102%	100%	109%	102%	96.5%	144%	96.6%	118%	96.8%	82.5%	127%	99.4%	104%	112%	123%	107%
O=C(CN1C(=O)S/C(=C\C(Cl)=C\c2ccccc2)C1=O)NC1CCS(=O)(=O)C1 (stereo not given)	15.7%	53.5%	57.8%	86.8%	81.6%	80.9%	84.5%	72.1%	14.2%	74.9%	85%	82.4%	79.7%	65.6%	64%	46.8%	78.1%	99.7%	12.3%	40.7%
COC(=O)c1nc(-c2ccccc2)oc1S(=O)(=O)N1CCCC(C)C1 (stereo not given)	37.2%	56.3%	105%	91.5%	90.8%	71.6%	85.2%	84.7%	61.6%	84.9%	96.7%	100%	84.4%	65.7%	50.6%	66.7%	92.6%	92.9%	1.21% (active)	6.09% (active)
CSc1nc2ccc(C)cc2cc1/C=C1/C=C(c2ccccc2)NC1=O	57.4%	57.6%	26.4%	67.3%	16.3%	68.4%	80.4%	71.9%	45.3%	79.1%	89.5%	61.4%	32.6%	12.8%	-6.59% (active)	-52.8% (active)	5.73% (active)	41.7%	48.3%	44.1%
COc1ccc(Nc2ncc(I)c(NCCCNC(=O)C3CCC3)n2)cc1	-18.8% (active)	12.5%	39.4%	24.5%	2.43% (active)	23.8%	23.3%	22.9%	-11.3% (active)	43.4%	35.5%	21.9%	19.8%	-94.1% (active)	-14.5% (active)	-21% (active)	0.394% (active)	-51.4% (active)	2.24% (active)	10.5%
COc1ccc(-c2cc(-c3cn(-c4cccc(Cl)c4)nc3-c3ccc(OC)cc3)on2)cc1	91.2%	93.6%	99.2%	92.7%	90.2%	86.5%	98%	94%	102%	105%	86.8%	98.8%	89%	77.3%	-45.1% (active)	101%	93.5%	78.6%	88.1%	77%
CN1C(=O)/C(=C/c2ccc(C(=O)Nc3ncc(Cc4cc(Cl)ccc4Cl)s3)cc2)SC1=S	49%	64%	63.1%	87.8%	82.7%	65.8%	67%	34.2%	41.7%	77%	101%	67%	87.7%	63.4%	79.6%	58.8%	30.2%	77.4%	62.9%	70.8%
Nc1nc(N(Cc2ccccc2)c2ccccc2)c2cn[nH]c2n1	49.8%	32.3%	56.8%	68.1%	42.6%	74.8%	44.6%	45.7%	53%	63.4%	111%	75.3%	85.8%	75%	92.2%	71.2%	31.9%	69.9%	92.6%	62.2%
CN(C)CCC(CCN(C)C)(C(=O)O)c1ccccc1	99.7%	96.6%	97.2%	101%	102%	92.7%	102%	103%	106%	105%	102%	107%	98.4%	88.3%	106%	98.5%	95.4%	90.4%	100%	109%
C=CC(=O)Nc1cccc(Oc2nccc(Nc3nnc(-c4ccc(Br)cc4)s3)n2)c1	88.6%	116%	87.5%	97%	97.5%	89.5%	94.7%	87.6%	91.9%	108%	110%	101%	99.2%	78.9%	152%	100%	81.2%	101%	87.3%	100%
CN(C)CCCC1(c2ccc(F)cc2)OCc2cc(-c3csc4ccccc34)ccc21 (stereo not given)	-59.7% (active)	-29.2% (active)	29.7%	-35.6% (active)	-57.1% (active)	30%	-45.7% (active)	-86.3% (active)	-97.9% (active)	-84% (active)	62.6%	55.3%	39.7%	2.29% (active)	62.1%	0.407% (active)	4.7% (active)	90.2%	-14.3% (active)	-15.6% (active)
Nc1ccc(-c2ccncc2)cc1NC(=O)N1CCCC1	100%	72.9%	85%	106%	89.8%	91.2%	99.3%	91.7%	112%	96.1%	87.9%	104%	100%	88.7%	85.2%	108%	95%	76.8%	88.1%	87%

Source: PubChem BioAssay (NCI)
